Assay results as given in PubChem BioAssay (EPA / NIEHS).
Activity calls are given as the source filed them. How the source made its calls: active means hit-call score of the fitted dose curve at least 0.9, where 1 is the maximum; inactive means score below 0.9.

Experiment: IUF_NPC2a_radial_glia_migration_72hr: Leibniz Research Institute for Environmental Medicine (IUF) 72-hour Neural Progenitor Cell Migration Assay for Radial Glia Migration (NPC2a) (AID 2284299)
How it was run: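 Primary hNPC spheres, fetal brain GW 16-19, on PDL/laminin; DMEM/F12 3:1 + 1% N2. Compound dosed day 0, 7 conc. + SC, half-medium refresh day 3. 72 h brightfield, migration distance core-to-front (um), 4 directions averaged.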

**Q.** Which outcome does the source give for `CC(C)c1c(C(=O)Nc2ccccc2)c(-c2ccccc2)c(-c2ccc(F)cc2)n1CC[C@@H](O)C[C@@H](O)CC(=O)O` here?
**A.** The outcome was “inactive”.

**Q.** For `O=C(CCCN1CCC(O)(c2ccc(Cl)cc2)CC1)c1ccc(F)cc1`, which outcome is on record?
**A.** Its outcome is “inactive”.

**Q.** For `CC(=O)Nc1ccc(O)cc1`, which outcome is on record?
**A.** The outcome was “inactive”.

**Q.** With `O=C1NS(=O)(=O)c2ccccc21` as the compound, how does the outcome read?
**A.** Its outcome is “inactive”.

Experiment: IUF_NPC2b_neuronal_migration_120hr: Leibniz Research Institute for Environmental Medicine (IUF) 120-hour Neural Progenitor Cell Migration Assay for Neuron Migration (NPC2b) (AID 2284300)
How it was run: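 Primary human fetal cortex neural progenitor spheres (0.3 mm) plated on poly-D-lysine/laminin in N2 differentiation medium, exposed 120 h with half-medium refresh at day 3. TUBB3-stained neuron distance from sphere core, normalized to radial glia migration, versus DMSO.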

**Q.** For `CC(C)c1c(C(=O)Nc2ccccc2)c(-c2ccccc2)c(-c2ccc(F)cc2)n1CC[C@@H](O)C[C@@H](O)CC(=O)O`, which outcome is on record?
**A.** Its outcome is “inactive”.

**Q.** For `O=C(CCCN1CCC(O)(c2ccc(Cl)cc2)CC1)c1ccc(F)cc1`, which outcome is on record?
**A.** Its outcome is “inactive”.

**Q.** With `CC(=O)Nc1ccc(O)cc1` as the compound, how does the outcome read?
**A.** The outcome was “inactive”.

**Q.** For `O=C1NS(=O)(=O)c2ccccc21`, which outcome is on record?
**A.** Its outcome is “inactive”.
